Measured values: PubChem BioAssay AID1159580 (chemical genetic matrix, 2015)
Among all 5,500 compounds or so, about 2,000 (36%) were called active. About 18% were inconclusive and are not listed. Rule as the data show it: active = normalized growth mostly below about 0.91 (no sharp cut-off); inconclusive = no clear call, values can overlap the other calls; inactive = mostly above about 0.92. The list shows a part of the results.

Assay: chemical genetic growth profiling, strain panel (AID 1159580);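 also: tested at 20 µM; growth read once vehicle control cultures reached saturation at 30 °C; 1 = growth at the plate median or of vehicle wells; lower values mean less growth of the strain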
Conditions: S. cerevisiae deletion strains, growth OD
[1] = locus YAL013W, strain DEP1, stronger effect = lower value
[2] = locus YBR229C, strain ROT2, stronger effect = lower value
[3] = locus YCL061C, strain MRC1, stronger effect = lower value
[4] = locus YDL101C, strain DUN1, stronger effect = lower value
[5] = locus YDR150W, strain NUM1, stronger effect = lower value
[6] = locus YEL061C, strain CIN8, stronger effect = lower value
[7] = locus YGR078C, strain PAC10, stronger effect = lower value
[8] = locus YHR030C, strain SLT2, stronger effect = lower value
[9] = locus YHR087W, strain rtc3, stronger effect = lower value
[10] = locus YJL187C, strain SWE1, stronger effect = lower value
[11] = locus YJR043C, strain POL32, stronger effect = lower value
[12] = locus YJR075W, strain HOC1, stronger effect = lower value
[13] = locus YKL190W, strain CNB1, stronger effect = lower value
[14] = locus YLR039C, strain RIC1, stronger effect = lower value
[15] = locus YLR058C, strain SHM2 (second series), stronger effect = lower value
[16] = locus YLR085C, strain ARP6, stronger effect = lower value
[17] = locus YLR262C, strain YPT6, stronger effect = lower value
[18] = locus YML094W, strain GIM5, stronger effect = lower value
[19] = locus YMR219W, strain ESC1, stronger effect = lower value
[20] = locus YMR263W, strain SAP30, stronger effect = lower value
[21] = locus YMR307W, strain GAS1, stronger effect = lower value
[22] = locus YNL153C, strain GIM3, stronger effect = lower value
[23] = locus YNL298W, strain CLA4 (second series), stronger effect = lower value
[24] = locus YNL322C, strain KRE1, stronger effect = lower value
[25] = locus YNR030W, strain Alg12, stronger effect = lower value
[26] = locus YOL006C, strain TOP1, stronger effect = lower value
[27] = locus YPL055C, strain LGE1, stronger effect = lower value
[28] = locus YPL241C, strain CIN2, stronger effect = lower value
[29] = locus YPR135W, strain CTF4, stronger effect = lower value
[30] = locus YDL134C, strain PPH21, stronger effect = lower value
[31] = locus YGR229C, strain SMI1, stronger effect = lower value
[32] = locus YJL095W, strain BCK1, stronger effect = lower value
[33] = locus YNL128W, strain TEP1, stronger effect = lower value

Measured: normalized growth

Cc1c(S(=O)(=O)c2ccc(Cl)cc2)csc1C(=O)Nc1ccc(N2CCOCC2)c(Cl)c1
inactive: [1] 0.992 | [2] 1.03 | [3] 1.05 | [4] 1.06 | [5] 1.05 | [6] 1.03 | [7] 1.07 | [8] 1.06 | [9] 0.999 | [10] 1.03 | [11] 1.03 | [13] 0.982 | [14] 0.992 | [15] 0.989 | [16] 0.947 | [17] 1.12 | [18] 0.988 | [19] 1 | [20] 1.03 | [21] 1.03 | [22] 1.06 | [23] 0.999 | [24] 0.991 | [25] 0.995 | [26] 1.03 | [27] 1.05 | [28] 0.984 | [29] 1.13
active: [12] 1.15 [resistant]

Cc1c(S(=O)(=O)c2ccc(Cl)cc2)csc1S(=O)(=O)N/N=C\c1c(Cl)cccc1Cl
inactive: [1] 1 | [2] 1.01 | [4] 1.02 | [30] 0.996 | [5] 0.948 | [6] 0.991 | [7] 1.01 | [31] 1 | [8] 1.02 | [9] 0.998 | [11] 1.01 | [12] 1.03 | [13] 1 | [14] 1 | [15] 1.01 | [16] 1.04 | [17] 1 | [18] 0.988 | [19] 1.01 | [20] 0.984 | [21] 1.04 | [22] 1 | [23] 1.03 | [24] 1 | [25] 1.01 | [26] 1.03 | [27] 0.886 | [28] 0.993 | [29] 1

Cc1c(S(=O)(=O)c2ccc(Cl)cc2)csc1C(=O)NNc1cccc(Cl)c1
active: locus YER123W, strain YCK3, stronger effect = lower value 0.574 | locus YFR019W, strain FAB1, stronger effect = lower value 0.653 | locus YLR113W, strain HOG1, stronger effect = lower value 0.675 | locus YPL256C, strain CLN2, stronger effect = lower value 0.733
inactive: locus YAR019C, strain CDC15, stronger effect = lower value 0.964 | locus YBL105C, strain PKC1, stronger effect = lower value 0.958 | locus YBR135W, strain CKS1, stronger effect = lower value 0.96 | locus YBR136W, strain MEC1, stronger effect = lower value 0.962 | locus YBR160W, strain CDC28, stronger effect = lower value 0.957 | locus YDL017W, strain CDC7, stronger effect = lower value 0.967 | locus YDL028C, strain MPS1, stronger effect = lower value 0.97 | [4] 0.978 | locus YDL108W, strain KIN28, stronger effect = lower value 0.973 | locus YDL132W, strain cdc53, stronger effect = lower value 0.954 | locus YDL214C, strain PRR2, stronger effect = lower value 0.826 | locus YDR052C, strain DBF4, stronger effect = lower value 0.953 | locus YDR054C, strain cdc34, stronger effect = lower value 0.947 | locus YDR226W, strain ADK1, stronger effect = lower value 0.959 | locus YDR477W, strain SNF1, stronger effect = lower value 0.769 | locus YER133W, strain GLC7, stronger effect = lower value 0.864 | locus YFL009W, strain cdc4, stronger effect = lower value 0.962 | locus YFL029C, strain CAK1, stronger effect = lower value 0.959 | locus YFR003C, strain YPI1, stronger effect = lower value 0.967 | locus YFR028C, strain CDC14, stronger effect = lower value 0.948 | locus YGR040W, strain KSS1, stronger effect = lower value 0.811 | locus YGR052W, strain FMP48, stronger effect = lower value 0.71 | locus YGR092W, strain DBF2, stronger effect = lower value 0.783 | [8] 0.884 | locus YHR079C, strain IRE1, stronger effect = lower value 1.01 | locus YHR082C, strain KSP1, stronger effect = lower value 0.958 | locus YHR205W, strain SCH9, stronger effect = lower value 0.907 | locus YIL147C, strain SLN1, stronger effect = lower value 0.972 | [32] 0.679 | locus YJL128C, strain PBS2, stronger effect = lower value 0.968 | locus YJL157C, strain FAR1, stronger effect = lower value 0.886 | locus YJR016C, strain ILV3, stronger effect = lower value 0.968 | locus YJR066W, strain TOR1 (second series), stronger effect = lower value 0.684 | locus YJR066W, strain TOR1, stronger effect = lower value 0.872 | locus YKL048C, strain ELM1, stronger effect = lower value 0.947 | locus YKL067W, strain YNK1, stronger effect = lower value 0.879 | locus YKL101W, strain HSL1, stronger effect = lower value 0.948 | locus YKL193C, strain SDS22, stronger effect = lower value 0.963 | locus YKL203C, strain TOR2, stronger effect = lower value 0.954 | locus YLR133W, strain CKI1, stronger effect = lower value 0.81 | locus YLR403W, strain SFP1, stronger effect = lower value 0.877 | locus YML070W, strain DAK1, stronger effect = lower value 0.823 | locus YMR001C, strain CDC5, stronger effect = lower value 0.961 | locus YMR205C, strain PFK2 (second series), stronger effect = lower value 0.91 | locus YMR277W, strain FCP1, stronger effect = lower value 0.96 | locus YNL006W, strain LST8, stronger effect = lower value 0.963 | locus YNL020C, strain ARK1, stronger effect = lower value 0.941 | locus YNL161W, strain CBK1, stronger effect = lower value 0.955 | locus YNL183C, strain NPR1, stronger effect = lower value 0.911 | locus YNL207W, strain RIO2, stronger effect = lower value 0.969 | locus YNL222W, strain SSU72, stronger effect = lower value 0.961 | locus YNL307C, strain MCK1 (second series), stronger effect = lower value 0.743 | locus YOL078W, strain AVO1, stronger effect = lower value 0.965 | locus YOL136C, strain PFK27, stronger effect = lower value 0.889 | locus YOR119C, strain RIO1, stronger effect = lower value 0.905 | locus YOR231W, strain MKK1, stronger effect = lower value 0.942 | locus YOR329C, strain SCD5, stronger effect = lower value 0.969 | locus YPL031C, strain PHO85, stronger effect = lower value 0.852 | locus YPL153C, strain RAD53, stronger effect = lower value 0.857 | locus YPL204W, strain HRR25, stronger effect = lower value 0.897 | locus YPL209C, strain IPL1, stronger effect = lower value 0.955 | locus YPR025C, strain CCL1, stronger effect = lower value 0.962 | locus YPR106W, strain ISR1, stronger effect = lower value 0.971 | locus YPR111W, strain DBF20, stronger effect = lower value 0.952 | strain NNK1, stronger effect = lower value 0.966 | strain TSCII, stronger effect = lower value 0.957

Cc1cscc1S(=O)(=O)c1ccc(Cl)cc1
inactive: [1] 0.991 | [2] 0.969 | [3] 0.97 | [4] 0.966 | [5] 0.929 | [6] 0.98 | [7] 0.958 | [31] 0.981 | [8] 0.821 | [9] 0.974 | [10] 1 | [11] 0.958 | [12] 0.922 | [13] 0.991 | [14] 0.819 | [15] 0.975 | [16] 0.967 | [17] 0.833 | [18] 0.969 | [19] 0.978 | [20] 0.953 | [21] 0.855 | [33] 0.994 | [22] 0.945 | [23] 0.961 | [24] 0.975 | [25] 0.95 | [26] 0.904 | [27] 0.898 | [28] 0.953 | [29] 0.765

COc1cc(C(=O)O)c2c(c1C)OC(=O)c1c(C)cc(O)c(C=O)c1O2
inactive: locus YBR021W, strain FUR4, stronger effect = lower value 0.989 | [2] 0.997 | locus YCL029C, strain bik1, stronger effect = lower value 1 | locus YDL035C, strain GPR1, stronger effect = lower value 0.977 | locus YDL074C, strain BRE1, stronger effect = lower value 0.943 | [4] 1 | [30] 0.986 | locus YDL185W, strain tfp1, stronger effect = lower value 0.93 | locus YDL192W, strain arf1, stronger effect = lower value 0.991 | locus YDR101C, strain arx1, stronger effect = lower value 1.01 | [5] 0.997 | locus YDR162C, strain NBP2, stronger effect = lower value 0.969 | locus YDR318W, strain mcm21, stronger effect = lower value 1.01 | locus YDR388W, stronger effect = lower value 0.986 | locus YDR502C, strain sam2, stronger effect = lower value 1 | [6] 0.993 | locus YER110C, stronger effect = lower value 0.969 | locus YER155C, strain BEM2, stronger effect = lower value 1.02 | locus YER167W, strain BCK2, stronger effect = lower value 1.01 | locus YGL078C, strain dbp3, stronger effect = lower value 0.954 | locus YGL086W, strain mad1, stronger effect = lower value 0.986 | locus YGL248W, strain PDE1, stronger effect = lower value 1.01 | locus YGR135W, strain pre9, stronger effect = lower value 0.988 | locus YGR252W, strain gcn5, stronger effect = lower value 1.05 | locus YHR079C, strain IRE1 (second series), stronger effect = lower value 0.988 | locus YHR094C, strain hxt1, stronger effect = lower value 0.989 | locus YHR129C, strain ARP1, stronger effect = lower value 1 | locus YHR200W, strain rpn10, stronger effect = lower value 0.994 | locus YIL066C, strain RNR3, stronger effect = lower value 0.998 | locus YIL073C, strain SPO22, stronger effect = lower value 0.948 | locus YIR030C, strain dcg1, stronger effect = lower value 0.983 | [32] 0.998 | locus YJL134W, strain LCB3, stronger effect = lower value 0.996 | locus YJL168C, strain set2, stronger effect = lower value 0.972 | locus YJL187C, strain SWE1 (second series), stronger effect = lower value 0.969 | locus YKL009W, strain mrt4, stronger effect = lower value 0.974 | locus YKR001C, strain vps1, stronger effect = lower value 0.971 | [14] 0.929 | locus YLR058C, strain SHM2, stronger effect = lower value 1.01 | locus YLR102C, strain apc9, stronger effect = lower value 0.984 | locus YLR268W, strain sec22, stronger effect = lower value 0.956 | locus YLR371W, strain rom2, stronger effect = lower value 0.955 | locus YLR418C, strain cdc73, stronger effect = lower value 0.939 | locus YML016C, strain PPZ1, stronger effect = lower value 0.986 | locus YML032C, strain rad52, stronger effect = lower value 0.996 | locus YML124C, strain tub3, stronger effect = lower value 0.998 | locus YMR078C, strain ctf18, stronger effect = lower value 0.975 | locus YMR223W, strain ubp8, stronger effect = lower value 0.984 | [20] 0.991 | [21] 0.923 | locus YNL067W, strain RPL9B, stronger effect = lower value 0.997 | [33] 0.955 | locus YNL233W, strain BNI4, stronger effect = lower value 1.01 | locus YNL250W, strain rad50, stronger effect = lower value 0.919 | locus YNL307C, strain MCK1, stronger effect = lower value 0.989 | locus YNR052C, strain pop2, stronger effect = lower value 0.978 | locus YOL012C, strain htz1 0.7 | locus YOL147C, strain pex11, stronger effect = lower value 1.01 | locus YOR061W, strain CKA2, stronger effect = lower value 0.999 | locus YOR069W, strain VPS5, stronger effect = lower value 0.995 | locus YOR136W, strain idh2, stronger effect = lower value 1.02 | locus YOR144C, strain elg1, stronger effect = lower value 0.985 | locus YOR184W, strain ser1, stronger effect = lower value 0.975 | locus YOR316C, strain cot1, stronger effect = lower value 0.977 | [27] 0.973 | locus YPR119W, strain clb2, stronger effect = lower value 0.977 | locus YPR141C, strain kar3, stronger effect = lower value 0.942 | locus YPR163C, strain tif3, stronger effect = lower value 0.985 | locus YPR167C, strain met16, stronger effect = lower value 1.01 | strain wtn01, stronger effect = lower value 0.987
active: locus YIL125W, strain kgd1, stronger effect = lower value 0.927 | locus YKL068W, stronger effect = lower value 0.928 | locus YKL085W, strain MDH1 (second series), stronger effect = lower value 0.911 | locus YKL085W, strain MDH1, stronger effect = lower value 0.911 | locus YNL271C, strain bni1, stronger effect = lower value 0.917 | locus YNL298W, strain CLA4, stronger effect = lower value 0.898
